Test results as given in PubChem BioAssay (NCI).
This is part of a sample that, as a whole, favours compounds with a hit. Of some 83,000 tested, about 20% had one in any assay.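 The test compound was applied at a single concentration to cells in 96-well plates for 48 hours, and percent growth was recorded.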 Unmarked numbers belong to inactive results. Calls of active or inactive are those of the source. The calls were made as follows: active = growth percent below 10; inactive = the rest.

Legend:
Assay in all cases: NCI-60 one-dose screen, 48 h (100 = growth as untreated, 0 = no growth, -100 = all killed)
Conditions in all cases: 10 µM unless noted
[1] = test system: T-47D breast
[2] = test system: BT-549 breast
[3] = test system: MDA-MB-435 melanoma
[4] = test system: SW-620 colon
[5] = test system: MCF7 breast
[6] = test system: HCT-116 colon
[7] = test system: HCC-2998 colon

| Structure (SMILES) | growth [1] | growth [2] | growth [3] | growth [4] | growth [5] | growth [6] | growth [7] |
| --- | --- | --- | --- | --- | --- | --- | --- |
| COc1cnc2c(c1)C(=O)c1c-2n(CCCN2CCC(O)CC2)c(=O)c2cc(F)ccc12 | -4.28% (active) | 0.525% (active) | 8.13% (active) | 6.58% (active) | 0.145% (active) | -71.7% (active) | – |
| N#Cc1c(-c2ccccc2)cc(-c2ccccc2)n(CCCC(=O)O)c1=O | 89.1% | 83.6% | 104% | 105% | 60% | 93% | 103% |
| Oc1c(Cl)cc(Oc2cc(Cl)c(O)c(CN3CCOCC3)c2)cc1CN1CCOCC1 | 69.7% | 96.5% | 101% | 98.3% | 94.4% | 87% | – |
| COc1ccc(C2CC(c3ccc(Nc4ccnc5cc(Cl)ccc45)cc3)=NN2C(C)=O)cc1 (centres undefined) | 40% | 68.5% | 23% | 87.2% | 55.7% | 61.3% | 70% |
| COc1ccc(OC)c2c1CCC1(C2)NC(=O)NC1=O (centres undefined) | 109% | 114% | 95.9% | 103% | 92.4% | 107% | 106% |
| NS(=O)(=O)N(c1cc(C(F)(F)F)cc(C(F)(F)F)c1)C1CCN(Cc2ccc(C(F)(F)F)cc2)CC1 | 29.5% | 37.4% | -60.4% (active) | 19.9% | 9.31% (active) | 2.21% (active) | 3.6% (active) |
| CCOC(=O)CNC(=O)C1(NC(=O)CNC(=O)OCc2ccccc2)CCCC1 | 107% | 98% | 95.6% | 110% | 96.6% | 101% | 105% |
| CC1CC=CCC1C1OCC(C)(C)CO1 (centres undefined) | 75.3% | 99.9% | 105% | 102% | 101% | 97.5% | 113% |
| N#CSCC1CC(O)(c2ccccc2)C(c2ccccc2)C(c2ccc(Cl)cc2)O1 (centres undefined) | -35.3% (active) | -57.8% (active) | -65.2% (active) | -76.2% (active) | -51.5% (active) | -92.9% (active) | -86.2% (active) |
| COc1ccc(C(=O)COc2cccc(/C=C3\CSc4ccc(Cl)cc4C3=O)c2)cc1 | 70.4% | 42.5% | 93.2% | -65.9% (active) | -11.8% (active) | 53.9% | 95.2% |
| O=C(Nc1ccccc1)P(=O)(O)c1ccccc1 | 113% | 110% | 111% | 101% | 96.8% | 98.1% | 97.3% |
| c1ccc(N2c3nc4ccccc4cc3Sc3cc4ccccc4nc32)nc1 | 82.6% | 93.2% | 115% | 90.8% | 74% | 98.5% | 113% |
| COc1ccc(-c2c3c(N)nc(-c4ccncc4)nc3nc3c2c(C)nn3-c2ccccc2)cc1 | 75.2% | 87.1% | 54% | 34.4% | 47.7% | 15.6% | 102% |
| Nc1nc(Nc2ccccc2SSc2ccccc2Nc2nc(N)nc(C(Cl)(Cl)Cl)n2)nc(C(Cl)(Cl)Cl)n1 | 15.7% | 54.2% | 82.9% | 68.1% | 75.7% | 45.8% | 111% |
| CCOc1cc(/C=C/C(=O)C(C(=O)/C=C/c2ccc(OC(=O)CNc3nc4ccccc4[nH]3)c(OCC)c2)C(=O)CNc2nc3ccccc3[nH]2)ccc1OC(=O)CNc1nc2ccccc2[nH]1 | 37.3% | -31.3% (active) | -37.6% (active) | -71.4% (active) | 0.893% (active) | -61.3% (active) | -41.5% (active) |
| CCCCCCCCCCOC(C)=O | 100% | 118% | 106% | 106% | 93.6% | 112% | 109% |
| COc1ccc(Oc2ccccc2NC(=O)CNC(=O)c2cccc3ccccc23)cc1 | 41.6% [5 µM] | 30.9% [5 µM] | 1.66% [5 µM] (active) | 25.6% [5 µM] | 23.5% [5 µM] | 10.9% [5 µM] | 33.7% [5 µM] |

| Structure (SMILES) | growth [1] | growth [2] | growth [3] | growth [4] | growth [5] | growth [6] | growth [7] |
| --- | --- | --- | --- | --- | --- | --- | --- |
| CCSc1nc(-c2ccco2)n2nc(-c3ccco3)cc2n1 | 22.9% | 107% | 111% | 95.5% | 22.6% | 93.4% | 83.7% |
| CC(=O)N1N=C(c2ccc(Nc3nc(NCCO)nc(NCCO)n3)cc2)CC1c1ccc(Cl)cc1 (centres undefined) | 66.2% | 87.9% | 101% | 107% | 90.5% | 83.4% | 102% |
| COc1cc(NC(=O)NCc2ccco2)ccc1-c1ccc(NC(=O)NCc2ccco2)cc1OC | 40.9% | 81.7% | 76.5% | 72.6% | 44.7% | 35.2% | – |
| CO[C@H]1/C=C/O[C@@]2(C)Oc3c(C)c(O)c4c(O)c(c(/C=N/N5C(C)CN(Cc6ccc(C#N)cc6)CC5C)c(O)c4c3C2=O)NC(=O)/C(C)=C\C=C\[C@H](C)[C@H](O)[C@@H](C)[C@@H](O)[C@@H](C)[C@H](OC(C)=O)[C@@H]1C (some centres undefined) | 18.1% | -0.569% (active) | 26.1% | 31.5% | 11.9% | 18.5% | 2.4% (active) |
| O=C(NCCCl)NCCN1c2nc3ccccc3cc2Sc2cc3ccccc3nc21 | 69% | 40.3% | 58.5% | 41.3% | 18.3% | 31.3% | 35.1% |
| CCN1CCN(c2nc(NNC(=O)Cc3ccccc3)nc(N3CCN(C(c4ccccc4)c4ccccc4)CC3)n2)CC1 | 29.9% | 88.1% | -33.7% (active) | 16.5% | 33.9% | 28.3% | 38.5% |
| CC(=O)Nc1cc(C(c2ccccc2)c2ccccc2)cc(C(c2ccccc2)c2ccccc2)c1C | 24.9% | 55.5% | 63.9% | 52% | 41.3% | 8.02% (active) | 64.9% |
| CC(=O)Nc1ccc(C(=O)COc2ccc(/C=C3\CCc4ccccc4C3=O)cc2)cc1 | 91% | 97.1% | 122% | 113% | 122% | 106% | 118% |
| Nc1ncnc2c1CN(Cc1ccccc1)CC2 | 105% | 108% | 107% | 107% | 93.6% | 102% | 98.5% |
| C(#Cc1ccccc1C#Cc1ccccn1)c1ccc(OCCCCCCOc2ccc(C#Cc3ccccc3C#Cc3ccccn3)cc2)cc1 | 36.5% | 39.6% | 25.6% | 62.6% | 21.1% | 38.4% | 58.8% |
| COc1ccc2ncccc2c1Cc1c(OC)ccc2ncccc12 | 59.8% | 90.3% | 12.4% | 40.5% | 57% | 59.2% | – |
| Nc1ccc2c(c1)C(=O)c1cc(Cl)c(Cl)cc1-2 | 91% | 85.2% | 102% | 101% | 69.2% | 93.5% | 98% |
| CCC(C)C1NC(=O)C(CCNCS(=O)(=O)O)NC(=O)C(NC(=O)C(CCNCS(=O)(=O)O)NC(=O)C(NC(=O)C(CCNCS(=O)(=O)O)NC(=O)CCCCC(C)C)C(C)O)CCNC(=O)C(C(C)O)NC(=O)C(CCNCS(=O)(=O)O)NC(=O)C(CCNCS(=O)(=O)O)NC(=O)C(C(C)CC)NC1=O (centres undefined) | 49.2% | 66.3% | -56.2% (active) | 34.8% | 18.7% | 31.7% | 65.1% |
| CC(=O)c1ccccc1NC(=O)C(C)(c1ccccc1)c1ccccc1 | 67.7% | 75.7% | 98.6% | 93.4% | 102% | 42.1% | 108% |
| COc1ccc(CCN2C(=O)CCC3=C2CCCC3=O)cc1OC | 104% | 104% | 103% | 107% | 92.6% | 100% | 103% |
| COc1ccc2c(c1)CC/C(=C\c1ccc(OCC(=O)Nc3nc4ccccc4s3)cc1)C2=O | 88.3% | 83.6% | 100% | 93.9% | 98.4% | 89.1% | 87.6% |
| CCCCNCCCN(CCCC)CCCNCCCC | 105% | 97.2% | 94.3% | 101% | 95.8% | 90.9% | 103% |
